Compound activity: PubChem BioAssay, National Center for Advancing Translational Sciences (NCATS)
This is a sample that favours compounds with a hit; in the whole collection about 4% have one here.
Glioma ERSR ind – inducers of ER stress response in human glioma cells; 420,000 tested, 0.02% active; U87-MG GRP78 promoter luciferase reporter, 16 h; Potency, µM, for inactives: top-dose activation, actives largely listed as activators; active means well fitted activation curve with a large enough effect; further: potency means the concentration at half of the fitted maximal effect; series mostly up to about 76 µM; % of control where 0% means no effect; nearly all actives have a fitted effect of over 35% in size
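ERSR induction read as luciferase luminescence (Bright-Glo, 10 min at room temperature) in stably transfected human U87-MG glioma cells exposed to compounds for 16 h, using GRP78 as sensor.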
D1 antag – blocks dopamine activation of the human D1 receptor; P21728; HEK293 TREx D1 cells, calcium flux, dopamine EC80; stronger effect = lower value; activity change, negative = inhibition, % at 10 µM; 360,000 tested, 3.2% active; AID 504652; in the data active means activity change below about -30%; further: on the % scale 0 is the no-effect control and ±100 the full control effect
Target sequence (P21728 whole entry, looked up): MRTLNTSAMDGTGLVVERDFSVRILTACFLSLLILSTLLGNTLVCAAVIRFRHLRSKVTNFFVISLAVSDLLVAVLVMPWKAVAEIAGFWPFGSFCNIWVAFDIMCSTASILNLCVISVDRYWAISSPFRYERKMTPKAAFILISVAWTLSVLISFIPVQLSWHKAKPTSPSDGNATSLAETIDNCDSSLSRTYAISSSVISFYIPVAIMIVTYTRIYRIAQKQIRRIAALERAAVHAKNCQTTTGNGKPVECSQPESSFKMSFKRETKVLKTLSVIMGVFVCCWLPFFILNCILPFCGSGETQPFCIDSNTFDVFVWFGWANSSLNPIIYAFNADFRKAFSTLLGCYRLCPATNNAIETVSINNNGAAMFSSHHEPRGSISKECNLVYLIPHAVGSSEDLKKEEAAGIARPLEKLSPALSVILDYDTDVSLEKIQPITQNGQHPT
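Inducible Hek293 Trex D1 cells (tetracycline, overnight, 30 C). Calcium dye 30–90 min RT. Antagonist mode: EC80 dopamine added after 180 s compound read.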
D1 ag – activates the human D1 dopamine receptor. 360,000 tested, 1% active. HEK293 T-REx D1 cells, calcium flux, agonist mode. AID 504660. activation, % at 2 µM. P21728; further: 0% is about no effect
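Inducible HEK293 T-REx D1 cells, force-coupled to calcium signalling, were plated at 4000 cells/well with tetracycline and held overnight at 30 C. After no-wash calcium dye loading, compound-evoked calcium rise over 180 s flagged agonists.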
TRHR ag – TRH receptor (human) agonism; P34981; TRHR cells, calcium flux fluo-8, FDSS agonist mode; activation, % at 2 µM; 360,000 tested, 0.18% active; further: 0% is about no effect
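TRHR-expressing cells loaded with fluo-8 calcium dye; 23 nL library compound pin-transferred, kinetic FDSS fluorescence (Ex 480/Em 530) recorded about 180 s for agonist-induced calcium release, before a 10 nM TRH EC20 addition for potentiator mode.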
D1 potentiator – human D1 dopamine receptor positive modulation; 360,000 tested, 0.036% active; potentiation, % at 10 µM; AID 504651; HEK293 TREx D1 cells, calcium flux, dopamine EC20 potentiation; in the data active means potentiation above about 30%; further: 0% is about no effect
TRHR enhancer – allosteric enhancers of human TRH receptor | AID 493056 | enhancement, % at 2 µM | TRHR cells, fluo-8 calcium fluorescence, EC20 TRH enhancement | P34981 | 360,000 tested, 0.66% active; in the data active means enhancement above about 30%; further: 0% is about no effect
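TRHR-expressing cells loaded with fluo-8 calcium dye were read kinetically (ex 480/em 530) during compound addition, then stimulated with an EC20 of TRH (10 nM final). Enhancement of the Gq-mediated intracellular calcium response was scored.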
* hit, by the source's call; / = no result shown; ! = a repeat was not active. Unless noted, no stated cut-off is given here; in the data, active means activation above about 30%; inactive means the rest.

SMILES	Glioma ERSR ind	D1 antag	D1 ag	TRHR ag	D1 potentiator	TRHR enhancer
CSc1nncc(/C(C)=N\Nc2ccccc2)n1	-2%	-37*	0	-1	-4	28
O=[N+]([O-])c1ccc(N2CCN(S(=O)(=O)c3cnc[nH]3)CC2)cc1	-4%	-3	0	1	6	1
O=C(O)CC1S/C(=N\N=C2CCCCCCC2)N(c2ccccc2)C1=O (configuration not stated)	-1%	13	0	0	5	9
CCOc1cc(CNC)ccc1OCC(=O)NC(C)(C)C	0%	-4	0	0	-8	-1
CCOC(=O)C1=C(C)NC(C)=C(C(=O)OCC)C1c1ccc(O)cc1	-6%	-36*	0	0	-7	22
CCOc1cccc(CC(=O)N2CCc3c([nH]c4ccccc34)C2c2ccc(Cl)cc2)c1OCC (configuration not stated)	-3%	-86*	2	0	-3	0
CCOC(=O)c1sc(=S)n(-c2cccc(C(F)(F)F)c2)c1SC	-2%	-32*	7	0	-1	-5
COc1ccc(CCN2CCC(Nc3nc4ccccc4n3Cc3ccc(F)cc3)CC2)cc1	-10%	-21	112*	2	7	2
Cc1oc(-c2cccc(Cl)c2)nc1CS(=O)(=O)CC(=O)NCCN1CCOCC1	-6%	-33*	2	0	-1	1
Cc1cccc(C)c1OCCCCn1c(C2CC(=O)N(c3ccc(F)cc3)C2)nc2ccccc21 (configuration not stated)	-3%	-10	36*	3	0	-3
Cc1ccc(NC(=O)CSc2nnc3ccccn23)cc1	7%	-3	0	0	-1	2
CCN1/C(=C\C(C)=O)Sc2ccc(OC)cc21	-2%	6	1	-1	-3	-5
C[C@@]12CCC[C@H]1[C@@H]1CC[C@H]3C[C@@H](O)CC[C@]3(C)[C@H]1CC2	-2%	/	/	/	/	/
Cn1ncc(C#N)c1/N=C/N(Cc1ccccc1)Cc1ccccc1	-8%	-15	12	0	-8	1
O=C(Nc1ccc(N2CCOCC2)cc1)C1CCCCN1S(=O)(=O)c1ccccc1 (configuration not stated)	-5%	-32*	5	0	-3	-2
Cc1ccc(Nc2nc(N)nc(CN3CCc4ccccc4C3)n2)cc1	-3%	-37*	1	0	-8	2
Cc1ccc(OCC(=O)Nc2ccc3nc(SCC(=O)N4CCc5ccccc54)sc3c2)cc1	-2%	-35*	0	-1	4	5
CC1CCN(S(=O)(=O)c2ccc(NC(=O)c3cccs3)cc2)CC1	-3%	-4	5	0	-4	6
CC(C)(C)c1ccc(C(=O)NC(=S)Nn2cnnc2)cc1	-2%	-32*	2	0	-4	3
O=C(c1c(F)c(F)c(F)c(F)c1F)N1CCN(c2cccc(C(F)(F)F)c2)CC1	-8%	4	5	0	4	31*
C=C(C)c1cccc(C(C)(C)NC(=O)NCc2ccc(OC)cc2)c1	-7%	1	8	-2	-3	0
CC1CCCCN1C(=O)CSc1nnc2c(n1)[nH]c1ccccc12 (configuration not stated)	-1%	4	1	0	0	5
CC(=O)C1(O)CCC2C3CCC4CC(O)CCC4(C)C3C(=O)CC21C (configuration not stated)	-5%	/	/	/	/	/
O=C(c1ccco1)N1N=C(c2ccc3nccnc3c2)CC1c1ccccc1 (configuration not stated)	1%	/	1	0	-6	-2
CN1CCN(Cc2c(O)ccc3cc(-c4ccccc4)c(=O)oc23)CC1	-1%	-4	1	2	-1	0
SMILES	Glioma ERSR ind	D1 antag	D1 ag	TRHR ag	D1 potentiator	TRHR enhancer
COc1ccccc1CN1C(=O)C(=O)c2cccc(C)c21	-3%	-1	-3	-3	-2	0
CN1CCC(N(CCc2ccccc2)C(=O)CCC(=O)O)CC1	-4%	-32*	3	1	5	2
Cc1cc(C)c2c(N)c(-c3nnc(SCc4ccc(Cl)cc4)n3C)sc2n1	-1%	-39*	0	0	3	-5
Cc1ccc(C(=O)N(Cc2cc3cc4c(cc3nc2N2CCOCC2)CCC4)CC2CCCO2)cc1 (configuration not stated)	1%	/	/	/	/	/
CC(=O)Nc1ccc(S(=O)(=O)N2CCN=C2SCc2ccc([N+](=O)[O-])cc2)cc1	-5%	-65*	18	1	-9	12
CCCCCCSc1nsc(NC(=O)CCC)n1	4%	-39*	13	0	3	18
O=C(CNC1CCCCC1)Nc1ccc(S(=O)(=O)N2CCCCC2)cc1	-8%	3	153*	-1	43*	-5
CCOC(=O)c1[nH]c(Cc2[nH]c(C(=O)OCC)c(C)c2CCC(=O)OC)c(CCC(=O)OC)c1C	-3%	-55*	4	1	-14	-6
COc1cccc(NC(=O)CN(C)C(=O)c2cccc(S(=O)(=O)N3CCN(c4ccc(F)cc4)CC3)c2)c1	-5%	-34*	7	0	-12	3
Cc1ccn(C(C)CC(=O)Nc2ccc(-c3ccno3)cc2)n1 (configuration not stated)	0%	-11	2	0	-15	-3
CC1=C(C(=O)N2CCCC(C(=O)c3cccc4ccccc34)C2)OCCO1 (configuration not stated)	8%	-9	0	-1	-4	1
CCC(=O)N(CC)c1nc(-c2cc(OC)ccc2OC)cs1	0%	30	34*	0	-3	11
CCOC(=O)C1CCCN(CC(=O)Nc2cc(C)cc(C)c2)C1 (configuration not stated)	-5%	-40*	3	-1	-3	-10
O=C(NC1CCCC1)c1c[nH]c2ccc(S(=O)(=O)Nc3cccc(C(F)(F)F)c3)cc2c1=O	-2%	-1	8	0	3	1
N#CC1=C(N)SC(N)=C(C#N)C1CCC1CCCCC1	/	-27	43*	5	-8	-3
O=C(NCCN1CCOCC1)c1ccc2c(c1)N(Cc1c(F)cccc1Cl)C(=O)c1ccccc1S2	0%	18	2	0	3	-4
CCCCn1c(=O)c(CCC(=O)OCC(=O)NC(=O)NCCC(C)C)nc2ccccc21	-1%	2	1	0	0	30*
Cc1cc(C)n(-c2ccc(C(=O)OC(C)C(=O)Nc3ccc(C(N)=O)cc3)cc2)n1 (configuration not stated)	1%	-31*	4	0	-4	3
CS(=O)(=O)N1CCC(C(=O)NCc2ccc3c(c2)OCO3)CC1	-4%	-35*	1	1	1	-1
CCCCn1c(N)c(NCC(C)C)c(=O)[nH]c1=O	-3%	-46*	2	0	1	-6
Cc1cc([N+](=O)[O-])nn1CCCC(=O)NC(C)c1ccccc1 (configuration not stated)	-3%	-5	4	-1	1	2
